Consider 40 molecules from PubChem BioAssay (NCATS).

SMILES strings stand for the structures. Results filed as inconclusive are left out. Activity calls are given as the source filed them. The call rests on the fitted dose curve; in most records, active means well fitted cell-killing curve with a large enough effect; inconclusive means small, poorly fitted or top-dose-only effect, or effect the other way; inactive means no such curve, though single readings can be large or run the other way.
Potency means the concentration at half of the fitted maximal effect.

The nature of this assay: Quantitative High-Throughput drug screen in 47 multiple myeloma cell lines against the NCATS MIPE library collection: XG1_PLB cell viability assay (AID 1919866). Further: nearly all actives have a fitted effect of over 35% in size. The following applies: CellTiter-Glo ATP, 48 h; series mostly up to 45.8 µM. The text has this: PI: Beverly A. Mock Ph.D.
Laboratory of Cancer Biology and Genetics,
Center for Cancer Research, National Cancer Institute,
National Institute of Health, Bethesda, Maryland
Drug resistance and disease progression are common in multiple myeloma (MM) patients, underscoring the need for new therapeutic combinations. […] We hypothesized that effective combinations would reduce MYC expression and enhance p16 activity. […] These preclinical data identify potentially useful drug combinations for evaluation in drug-resistant MM and reveal potential mechanisms of combined drug sensitivity.
Described herein is the primary MIPE qHTS used to cherrypick compounds. Validated compounds were then further tested for potential synergistic activiy.
[1] Peat TJ, Gaikwad SM, Dubois W, Gyabaah-Kessie N, Zhang S, Gorjifard S, Phyo Z, Andres M, Hughitt VK, Simpson RM, Miller MA, Girvin AT, Taylor A, Williams D, D'Antonio N, Zhang Y, Rajagopalan A, Flietner E, Wilson K, Zhang X, Shinn P, Klumpp-Thomas C, McKnight C, Itkin Z, Chen L, Kazandijian D, Zhang J, Michalowski AM, Simmons JK, Keats J, Thomas CJ, Mock BA. Drug combinations identified by high-throughput screening promote cell cycle transition and upregulate Smad pathways in myeloma. Cancer Lett. 2023 Aug 1;568:216284. doi: 10.1016/j.canlet.2023.216284. Epub 2023 Jun 24. PMID: 37356470; PMCID: PMC10408729.
SEQUENCE No. (e.g., 1, 2, 3, etc.); […] (e.g., Cells, Incubation, Reagent, etc.); VALUE and DESCRIPTION.
1; Cells; 5 uL; white, solid bottom 1536-well Greiner assay plate.
2; Compounds; 23 nL; Kalypsis pin tool (Wako USA) equipped with a 1536-well pin head to transfer to the assay plates.
3; Incubation; 48 hours; 37C incubation.
4; Reagent;5uL; CellTiter Glo (Promega).
5; Detector; 425V; Luminescence; Viewlux PerkinElmer.
NOTES (numbers refer to Sequence numbers above)
1. The cell-based screening methods employed in this study were like those previously published. Briefly, the corresponding myeloma cell lines were screened in 1,536-well plates with 500 cells, 5-uL per well for inhibition of cell viability (assessed by measuring ATP levels with CellTiterGlo).
2. NCATS MIPE 4.0 library of approved and investigational drugs were added using the Kalypsis pin tool. Wells treated with DMSO only for 100% viability and media only for 0% viability were used as controls.
3. The assay plates were covered and incubated for 48 hours in a 37C, 5% CO2 incubator with controlled humidity.
4. After 48 hours, CellTilter-GloTM luminescent substrate mix (Promega) reagent was added to the assay plate and plates we incubated for 5 min at room temperature.
5. Signal was measured as median relative luminescence units on a ViewLux (PerkinElmer) multiplate reader.
[1] Heske CM, Davis MI, Baumgart JT, Wilson K, Gormally MV, Chen L, Zhang X, Ceribelli M, Duveau DY, Guha R, Ferrer M, Arnaldez FI, Ji J, Tran HL, Zhang Y, Mendoza A, Helman LJ, Thomas CJ. Matrix Screen Identifies Synergistic Combination of PARP Inhibitors and Nicotinamide Phosphoribosyltransferase (NAMPT) Inhibitors in Ewing Sarcoma. Clin Cancer Res. 2017 Dec 1;23(23):7301-7311. doi: 10.1158/1078-0432.CCR-17-1121. Epub 2017 Sep 12. PMID: 28899971; PMCID: PMC6636827.
(In general: ATP-based viability assays read luminescence as a measure of living cells.)
`O=C(C=Cc1cccc(S(=O)(=O)Nc2ccccc2)c1)NO`: the Potency is 2410 nM (active).
In the case of `COCCn1c2c([n+](Cc3cnccn3)c1C)C(=O)c1ccccc1C2=O` it was 7.4 nM (active); in that of `Cc1nc(Nc2n[nH]c3c2CN(C(=O)N[C@H](CN(C)C)c2ccccc2)C3(C)C)c2sccc2n1`, 296 nM (active).
For `CC1(C)CC(=O)c2c(C(F)(F)F)nn(-c3ccc(C(N)=O)c(NC4CCC(OC(=O)CN)CC4)c3)c2C1` (stereo not given) the value was 83.3 nM (active); for `C=CC(=O)Nc1cc2c(Nc3ccc(F)c(Cl)c3)ncnc2cc1OCCCN1CCOCC1`, 2640 nM (active); for `O=C(Nc1cn[nH]c1-c1nc2ccc(CN3CCOCC3)cc2[nH]1)NC1CC1`, 148 nM (active).
For `CCOc1ccccc1OCCNC(C)Cc1ccc(OC)c(S(N)(=O)=O)c1` (stereo not given), the Potency result was “inactive”.
With `Cn1c(CNc2ccc(C(=N)N)cc2)nc2cc(C(=O)N(CCC(=O)O)c3ccccn3)ccc21`, the Potency entry was “inactive”.
In the case of `C=CC(=O)Nc1cccc(Oc2nc(Nc3ccc(N4CCN(C)CC4)cc3)ncc2Cl)c1` it was 13200 nM (active); in that of `CN(C)c1nc(Cc2ccc(NC(=O)c3ccc4ccccc4c3)cc2)nc(Cl)c1CC(=O)O`, “inactive”; in that of `CC1COC2(CCN(c3nc(=O)c4cc(C(F)(F)F)cc([N+](=O)[O-])c4s3)CC2)O1` (stereo not given), “inactive”.
Turning to `C[C@]12CC[C@H](O)CC1=CCC1C2CC[C@]2(C)C(n3cnc4ccccc43)=CCC12` (stereo not given in full), the Potency entry is “inactive”.
For `COc1cc2ncn(-c3cc(OCc4ccccc4C(F)(F)F)c(C(N)=O)s3)c2cc1OC` the value was 209 nM (active).
For `CC[C@@H]1C(=O)N(C)c2cnc(Nc3ccc(C(=O)NC4CCC(N5CCN(CC6CC6)CC5)CC4)cc3OC)nc2N1C(C)C` (stereo not given in full) the value was 18.7 nM (active); for `COc1ccc(F)c(F)c1C(=O)c1cnc(NC2CCN(S(C)(=O)=O)CC2)nc1N`, 1660 nM (active); for `CC[C@H](CO)Nc1nc(NCc2ccccc2)c2ncn(C(C)C)c2n1`, 16600 nM (active).
For `COc1cccc(-c2ccc(NC(=O)C3=C(C(=O)O)CCC3)c(F)c2)c1` the value was 4180 nM (active).
Regarding `CCCCN1CCC(CNC(=O)c2c3n(c4ccccc24)CCCO3)CC1`, the Potency was 743 nM (active).
For `O=C(Nc1cc(C(F)(F)F)cc(C(F)(F)F)c1)c1cc(Cl)ccc1O` the value was 935 nM (active).
For `O=C(Nc1ncc(-c2cc(C(F)F)nn2-c2c(Cl)cccc2Cl)s1)C1CC1` the value was 105 nM (active); for `CCCn1c(=O)c2[nH]c(-c3cnn(Cc4cccc(C(F)(F)F)c4)c3)nc2n(CC)c1=O`, “inactive”.
For `Cc1cc(C(=O)N2CCN(c3cccc(Cl)c3)CC2)n(-c2ccccc2)n1`, the Potency was 93.5 nM (active).
For `Cn1c2ccccc2c2c3c(c4c5ccccc5n(CCC#N)c4c21)CNC3=O` the value was 2350 nM (active).
For `C[C@@H](Oc1cc(-c2cnn(C3CCNCC3)c2)cnc1N)c1c(Cl)ccc(F)c1Cl` the value was 4690 nM (active); for `Cc1c(Cn2c(C)nc3c(C(=O)O)cc(N4CCOCC4)cc32)cccc1C(F)(F)F`, 743 nM (active); for `COc1cc(Nc2ncc(F)c(Nc3ccc4c(n3)N(COP(=O)(O)O)C(=O)C(C)(C)O4)n2)cc(OC)c1OC`, 662 nM (active).
For `Cc1cc(Nc2cc(N3CCN(C)CC3)nc(C=Cc3ccccc3)n2)n[nH]1` the value was 4810 nM (active).
Regarding `Cc1ccc(C(N)=O)cc1Nc1nccc(-c2cn(C(C)C)c3cnccc23)n1`, the Potency was 3720 nM (active).
In the case of `COc1c(N2C[C@@H]3CCCN[C@H]3C2)c(F)cc2c(=O)c(C(=O)O)cn(C3CC3)c12` it was “inactive”; in that of `CC(C)CC(=O)Nc1n[nH]c2c1CN(C(=O)C1CCN(C)CC1)C2(C)C`, 1660 nM (active); in that of `CC(=O)Nc1nc(C)c(-c2ccc(Cl)c(S(=O)(=O)NCCO)c2)s1`, 1660 nM (active).
In the case of `COC(=O)c1ccc2c(C(=Nc3ccc(N(C)C(=O)CN4CCN(C)CC4)cc3)c3ccccc3)c(O)[nH]c2c1` it was 662 nM (active); in that of `Cc1nc(N)ncc1-c1nc(N2CCOCC2)c2sc(C(C)(C)O)cc2n1`, 1660 nM (active); in that of `COc1cccc(Nc2c(C(N)=O)cnc3c(C)cc(S(=O)(=O)c4cccc(C(=O)N(C)C)c4)cc23)c1`, “inactive”.
For the molecule `COc1cc2ncnc(Nc3ccc(F)c(Cl)c3)c2cc1NC(=O)C=CCN1CCCCC1`, the Potency was 4180 nM (active).
In the case of `COc1cc(C(=O)NS(=O)(=O)c2ccccc2C)ccc1Cc1cn(C)c2ccc(NC(=O)OC3CCCC3)cc12` it was 11800 nM (active).
`NC(=O)Nc1cc(-c2cccc(F)c2)sc1C(=O)N[C@H]1CCCNC1`: the Potency is 187 nM (active).
With `Cc1cn2c(-c3cn[nH]c3)cnc2c(Nc2ccc(C(=O)N3CCNCC3)cc2F)n1`, the Potency was 3720 nM (active).
In the case of `C[C@@H]1COC(Nc2ccc3ncnc(Nc4ccc(OCc5nccs5)c(Cl)c4)c3c2)=N1` it was 105 nM (active).
In the case of `C=CC(=O)Nc1cccc(Oc2nc(Nc3ccc(N4CCN(C)CC4)cc3OC)ncc2Cl)c1` it was 4.7 nM (active).
